Values joined by “and” are separate entries in the source; they are usually repeats but may differ in a detail not shown here. Identical values can stand only once. Records with an inconclusive call do not appear. A structure can be active in one record and inactive in another. Active and inactive are the calls of the source. Unless noted, the call rests on the fitted dose curve; in most records, active means well fitted curve in the direction sought with a large enough effect in the repeat runs; inconclusive means weak or mixed curves; inactive means no such curve, though single readings can be large; an effect the other way counts as inactive or inconclusive.

Consider 19 compounds from PubChem BioAssay (Tox21).

Assay [1] deals with Aryl hydrocarbon receptor (Homo sapiens) (UniProt P35869). The assay can be described thus: qHTS assay to identify small molecule that activate the aryl hydrocarbon receptor (AhR) signaling pathway (AID 743085). Further: nearly all actives have a fitted effect of over 15% in size. Further: potency means the concentration at half of the fitted maximal effect.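 On activation: HG2L7.5c1 human HepG2 liver cells with stably integrated DRE-driven firefly reporter; series mostly up to about 70 µM.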 Summed up:
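Compounds were tested in HepG2 hepatocellular carcinoma cells harbouring a stably integrated luciferase gene under control of 20 DREs. Increased reporter signal after 24 h treatment at 37C was taken as AhR activation.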

Assay [2] is described as follows: qHTS assay to identify small molecule that activate the aryl hydrocarbon receptor (AhR) signaling pathway - cell viability counter screen (AID 743086). Further: nearly all actives have a fitted effect of over 45% in size. Further: potency means the concentration at half of the fitted maximal effect. Summed up: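 Cytotoxicity counter screen: CellTiter-Fluor signal (30 min, 37 C) in 4000 HepG2 cells/well carrying the DRE-luciferase reporter, following 24 h compound exposure at 37 C.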
Assay [3] deals with Peroxisome proliferator-activated receptor gamma (Homo sapiens) (UniProt P37231). The assay can be described thus: qHTS assay to identify small molecule agonists of the peroxisome proliferator-activated receptor gamma (PPARg) signaling pathway (AID 743094; active means well fitted activation curve with a large enough effect in the signal ratio in the repeat runs, not every such curve was filed as active; the % refers to the signal ratio). Summed up: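 Beta-lactamase FRET fluorescence was the read-out after a 1 h room-temperature substrate step, following 17 h compound treatment at 37C of HEK293H cells expressing a UAS-driven bla reporter responsive to PPARg.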
(Quantitative high-throughput screening tests each substance at several concentrations.)

Assay [4] in a line: qHTS assay to identify small molecule antagonists of the peroxisome proliferator-activated receptor gamma (PPARg) signaling pathway - cell viability counter screen (AID 743194). Further: nearly all actives have a fitted effect of over 55% in size. Further: potency means the concentration at half of the fitted maximal effect. Summed up: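 Viability was measured as CellTiter-Glo luminescence in GeneBLAzer PPARg UAS-bla HEK293H cells. These cells had been exposed 17 h at 37 C to compounds together with rosiglitazone at 50 nM final, with the beta-lactamase readout taken in the same wells.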

A short description of assay [5]: qHTS assay for small molecule agonists of the antioxidant response element (ARE) signaling pathway - cell viability counter screen (AID 743203; calls by dose curve; further: nearly all actives have a fitted effect of over 55% in size; further: potency means the concentration at half of the fitted maximal effect). Summed up: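 HepG2 cells carrying ARE-driven beta-lactamase; 2,000 cells/well; 5 hrs plating; compound pinned from DMSO; 16 hrs 37C/5% CO2; CellTiter-Glo added; 30 min RT; luminescence.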
The nature of assay [6]: qHTS assay for small molecule activators of the heat shock response signaling pathway - cell viability counter screen (AID 743209). Further: nearly all actives have a fitted effect of over 50% in size. Further: potency means the concentration at half of the fitted maximal effect. Summed up:
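Luminescence from CellTiter-Glo, added after the beta-lactamase FRET read, gave the viability signal. Cells were HSE-bla HeLa treated with DMSO-dissolved compounds for 5 h at 37 C following overnight plating.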

Assay [7] is described as follows: qHTS assay to identify small molecule agonists of the peroxisome proliferator-activated receptor delta (PPARd) signaling pathway - cell viability counter screen (AID 743211). Further: nearly all actives have a fitted effect of over 55% in size. Further: potency means the concentration at half of the fitted maximal effect. Summed up: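 Counter screen for cytotoxicity run in parallel with the PPARd reporter screen. Beta-lactamase reporter HEK293H cells exposed to compounds 17 h; ATP-based CellTiter-Glo luminescence quantified viability.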

A short description of assay [8]: qHTS assay for small molecule agonists of the antioxidant response element (ARE) signaling pathway (AID 743202; active means well fitted activation curve with a large enough effect in the signal ratio in the repeat runs, not every such curve was filed as active; the % refers to the signal ratio; further: potency means the concentration at half of the fitted maximal effect). Summed up: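 Quantitative high-throughput format in HepG2 cells bearing an integrated ARE-beta-lactamase reporter. Compound exposure lasted 16 h at 37 C, and fluorescence was read 2 h after adding LiveBLAzer B/G substrate at room temperature.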
Assay [9] is described as follows: qHTS assay for small molecule activators of the heat shock response signaling pathway (AID 743210; active means well fitted activation curve with a large enough effect in the signal ratio in the repeat runs, with a control signal flat, not every such curve was filed as active; the % refers to the signal ratio;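 further: HeLa cells with beta-lactamase reporter driven by heat shock elements; series mostly up to about 63 µM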). Summed up: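 HeLa HSE-bla cells, overnight plating; cpd in DMSO 5 h, 37 C; LiveBLAzer B/G FRET substrate 2.5 h RT; fluorescence intensity read.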

Sequence of Aryl hydrocarbon receptor (Homo sapiens) (P35869 whole entry, looked up): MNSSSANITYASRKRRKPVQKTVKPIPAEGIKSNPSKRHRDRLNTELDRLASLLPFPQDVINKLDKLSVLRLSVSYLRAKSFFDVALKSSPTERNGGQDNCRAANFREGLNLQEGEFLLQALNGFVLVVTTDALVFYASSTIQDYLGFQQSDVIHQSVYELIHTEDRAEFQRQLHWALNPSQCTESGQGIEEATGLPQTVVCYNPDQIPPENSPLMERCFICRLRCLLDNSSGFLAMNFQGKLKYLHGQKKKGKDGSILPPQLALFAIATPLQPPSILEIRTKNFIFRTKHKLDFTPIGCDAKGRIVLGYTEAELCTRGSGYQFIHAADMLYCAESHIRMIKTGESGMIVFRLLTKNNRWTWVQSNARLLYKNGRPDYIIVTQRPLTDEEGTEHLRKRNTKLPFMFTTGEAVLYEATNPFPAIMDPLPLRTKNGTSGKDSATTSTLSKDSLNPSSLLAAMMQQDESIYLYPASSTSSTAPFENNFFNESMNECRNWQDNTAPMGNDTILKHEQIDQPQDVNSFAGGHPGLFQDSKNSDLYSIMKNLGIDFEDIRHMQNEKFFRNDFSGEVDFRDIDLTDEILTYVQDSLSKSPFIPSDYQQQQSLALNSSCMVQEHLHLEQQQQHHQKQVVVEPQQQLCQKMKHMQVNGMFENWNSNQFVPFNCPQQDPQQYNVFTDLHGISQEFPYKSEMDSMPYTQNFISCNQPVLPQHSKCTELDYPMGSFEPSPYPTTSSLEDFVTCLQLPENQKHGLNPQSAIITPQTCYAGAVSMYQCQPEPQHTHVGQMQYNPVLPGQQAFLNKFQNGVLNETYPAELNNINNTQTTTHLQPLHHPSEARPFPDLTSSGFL
Sequence of Peroxisome proliferator-activated receptor gamma (Homo sapiens) (P37231 whole entry, looked up): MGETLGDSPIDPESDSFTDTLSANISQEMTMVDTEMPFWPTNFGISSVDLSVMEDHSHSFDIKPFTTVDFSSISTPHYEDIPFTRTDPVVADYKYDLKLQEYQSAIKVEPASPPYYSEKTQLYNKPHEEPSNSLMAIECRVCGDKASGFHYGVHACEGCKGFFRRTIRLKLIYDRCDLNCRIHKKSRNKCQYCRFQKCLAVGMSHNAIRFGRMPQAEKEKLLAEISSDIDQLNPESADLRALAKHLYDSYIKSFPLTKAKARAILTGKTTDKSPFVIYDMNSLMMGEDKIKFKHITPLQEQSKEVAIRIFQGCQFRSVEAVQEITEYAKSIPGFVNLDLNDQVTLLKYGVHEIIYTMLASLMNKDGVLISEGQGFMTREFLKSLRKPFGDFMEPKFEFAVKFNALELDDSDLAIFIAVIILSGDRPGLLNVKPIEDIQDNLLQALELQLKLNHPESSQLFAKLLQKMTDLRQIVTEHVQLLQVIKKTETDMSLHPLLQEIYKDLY

Take `O=C(c1ccc(O)cc1O)c1ccc(O)cc1O`: in [1], the Potency was 21.7 µM (active). The Potency entry in assay [2], in assay [3], in assay [4], in [5], in assay [6] and in [7] was “inactive” in each case.

In the case of `COC(=O)C1=C(C)NC(C)=C(C(=O)OCC(C)C)C1c1ccccc1[N+](=O)[O-]` (stereo not given), the Potency in assay [1] was 9.44 µM (active); in assay [8], 23.7 µM (active); in [7], 21.9 µM (active) and inactive. Moreover, the Potency entry in assay [2], in assay [4], in [5] and in assay [6] was “inactive” in each case.

Regarding `Cn1cc(C(=O)[C@@H]2CCc3nc[nH]c3C2)c2ccccc21`, the Potency entry in [1], in assay [2], in [3], in assay [4], in assay [8] and in assay [5] was “inactive” throughout. In addition, the Potency entry in [6] and in assay [7] was “inactive” each time.

Consider `CCN(CCC#N)c1ccc(N=Nc2c(Cl)cc([N+](=O)[O-])cc2Cl)cc1`, for which the Potency entry in assay [1], in [3], in assay [4], in [5] and in assay [6] was “inactive” throughout. The Potency in [2] is 27.3 µM (active).

In the case of `CCOc1ccc2nc3cc(N)ccc3c(N)c2c1`, in assay [1], the Potency is 11.9 µM (active). In addition, the Potency entry in assay [2] and in [4] was “inactive” each time.

Regarding `N=C1C=CC(=C(c2ccc(N)cc2)c2ccc(N)cc2)C=C1`, the Potency entry in assay [1] and in [3] was “inactive” in each case. The Potency in assay [2] is 17.2 µM (active); in assay [4], 6.92 µM (active); in assay [5], 61.1 µM (active); in assay [6] it was 30.9 µM (active).

On to `CCCCCCCCCCCCCCCC[N+](C)(C)CCN(Cc1ccc(OC)cc1)c1ncccn1`, for which the Potency result in assay [1], in [2] and in assay [3] was “inactive” throughout. Moreover, the Potency in [4] is 26.6 µM (active); in [7] it was 13.3 µM (active).

Take `CNC(=O)c1ccccc1`: the Potency result in assay [1], in assay [2], in [3], in assay [4], in [5] and in [6] was “inactive” in each case. The Potency entry in [9] and in [7] was “inactive” throughout.

On to `CCCCN1CCCC[C@H]1C(=O)Nc1c(C)cccc1C`, for which the Potency result in assay [1], in assay [2], in assay [3], in [4], in assay [5] and in [6] was “inactive” throughout. In assay [9], the Potency entry was “inactive”.

For the compound `Cc1cc(O)c2ccccc2c1O`, the Potency in assay [1] is 9.44 µM (active); in assay [4], 10.6 µM (active); in [5] it was 13.3 µM (active); in assay [6], 9.44 µM (active); in assay [7], 10.6 µM (active). The Potency entry in assay [2] and in [3] was “inactive” in each case.

In the case of `C/C=C(\C)C(=O)OCc1ccccc1`, the Potency entry in assay [1], in [2], in assay [3], in assay [4], in assay [8] and in [5] was “inactive” throughout. In addition, the Potency result in assay [7] was “inactive”.

For `O=C(Nc1cccc(Cl)c1)OCC#CCCl`, in [1], the Potency entry is “inactive”. The Potency is 27.3 µM (active) in [2]; 24.5 µM (active) in assay [4]; 54.5 µM (active) in assay [5]; 19.5 µM (active) in [6]; 38.9 µM (active) in assay [7].

For the compound `O=C1CCCc2c1cc1ccc3cccc4ccc2c1c34`, the Potency in assay [1] is 69.4 µM (active). Further, the Potency result in [2], in assay [4] and in [5] was “inactive” throughout.

Regarding `C[C@H](CCC(=O)O)[C@H]1CC[C@H]2[C@@H]3CC[C@@H]4C[C@H](O)CC[C@]4(C)[C@H]3CC[C@]12C`, the Potency result in assay [1] and in assay [2] was “inactive” in each case. Also, the Potency in assay [4] was 21.8 µM (active) and 49 µM (active); in [7], “inactive and 54.9 µM (active)”.

Turning to `CSc1ccc2c(c1)C(N1CCN(C)CC1)Cc1ccccc1S2` (stereo not given), the Potency result in [1], in assay [6] and in assay [9] was “inactive” throughout. In addition, the figures for the Potency in assay [2], in [4] and in assay [7] were 29.8 µM (active), 18.8 µM (active) and 29.8 µM (active), respectively.

Turning to `CCCCc1oc2ccc(NS(C)(=O)=O)cc2c1C(=O)c1ccc(OCCCN(CCCC)CCCC)cc1`, the Potency result in [1] is “inactive”. The Potency is 26.6 µM (active) in assay [2]; 29.8 µM (active) in assay [4]; 26.6 µM (active) in assay [5]; 29.8 µM (active) in [6]; 16.8 µM (active) in [7].

On to `NC(=O)CC[C@@H]1NC(=O)[C@H](Cc2ccccc2)NC(=O)[C@H](Cc2ccc(O)cc2)NC(=O)CCSSC[C@@H](C(=O)N2CCC[C@H]2C(=O)N[C@@H](CCCN=C(N)N)C(=O)NCC(N)=O)NC(=O)[C@H](CC(N)=O)NC1=O`, for which the Potency result in assay [1], in [2], in assay [4], in [5], in [6] and in [7] was “inactive” each time.

Turning to `CCCCCCCC[N+](CCCCCCCC)(CCCCCCCC)CCCCCCCC`, the Potency result in [1] is “inactive”. Further, the Potency in assay [2] was 43.2 µM (active); in [4], 10.9 µM (active); in assay [5], 13.7 µM (active); in assay [6], 4.89 µM (active); in assay [7], 6.15 µM (active).

With `Oc1cccc(-c2c3nc(c(-c4cccc(O)c4)c4ccc([nH]4)c(-c4cccc(O)c4)c4nc(c(-c5cccc(O)c5)c5ccc2[nH]5)CC4)C=C3)c1`, the Potency result in assay [1], in [5] and in assay [6] was “inactive” throughout. Also, the Potency in assay [2] was 26.6 µM (active) and 29.8 µM (active); in assay [4], 29.8 µM (active); in [7] it was 13.3 µM (active).
